From PubChem
A selection: hits, their analogues and other compounds. The true share with any hit is near 19%.
HT1080-NT tox = kills 2HG-producing HT-1080-NT fibrosarcoma cells. HT-1080-NT fibrosarcoma viability, CellTiter-Glo ATP luminescence, 48 h. Potency, µM (series often up to 46.1 µM), for inactives: at the top dose activity, negative = less viability, hits mostly cytotoxic. 360,000 compounds, 1.6% hits;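 note: NT is the 2HG producing partner of a matched IDH1 knockdown line; potency is the fitted concentration of half-maximal effect; 0% = DMSO-treated cells and -100% = media-only wells without cells; nearly all actives have a fitted effect of over 55% in size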
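A 48-hour cytotoxicity screen used HT-1080-NT cells plated 2 hours before compound delivery. ATP-based CellTiter-Glo luminescence measured viability, normalized to DMSO and no-cell controls.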
IL1B secr inh = inflammasome signaling inhibition, IL-1 beta readout | activity change, % at 57.5 µM | 360,000 compounds, 4.7% hits | THP-1 LPS/ATP IL-1B secretion, AlphaLISA, 16 h; hits give low values; in the data active = activity change below about -50%; inconclusive = mostly about -30% to -49%
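THP-1 cells pretreated 1 hr with compounds (up to 57.5 uM final), then stimulated with LPS (250 ng/mL final) plus ATP (1.25 mM final); secreted IL-1B measured by AlphaLISA after 16 hr, decreased signal indicating inhibition.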
uPA surface inh = inhibitors of cell surface uPA generation. Potency, µM (top dose mostly 38.3 µM), without a hit: at the top dose activity change, negative = inhibition, actives largely listed as inhibitors. cell surface uPA generation assay, qHTS. AID 540303. 330,000 compounds, 0.31% hits; active = well fitted inhibition curve with a large enough effect; inconclusive = small, poorly fitted or top-dose-only effect; inactive = no such curve, though single readings can be large or run the other way; tested in mouse RAW 264.7 cells; note: potency is the fitted concentration of half-maximal effect; nearly all actives have a fitted effect of over 55% in size
TDP1 cell noCPT = qHTS for Inhibitors of human tyrosyl-DNA phosphodiesterase 1 (TDP1): qHTS in cells in absence of CPT | AID 686978, 2013 | DT40 Tdp1-/- hTDP1 cells, no CPT, ATP luminescence, 48 h | 420,000 compounds, 15% hits | Potency, µM (top dose mostly 46.2 µM), inactives show top-dose activity change, negative = growth inhibition, most hits filed as inhibitors; note: potency is the fitted concentration of half-maximal effect; nearly all actives have a fitted effect of over 55% in size
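Chicken DT40 Tdp1-/- cells complemented with human TDP1, screened without camptothecin (DMSO vehicle only), 400 cells/well. Compounds pin-transferred, cells incubated at 37 °C for at least 48 hr. Growth read as ATP-dependent luminescence (CellTiter-Glo, 30 min at RT).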
DT40 TDP1 CPT = DT40-hTDP1 cell growth loss with CPT; chicken DT40 Tdp1-/-;hTDP1 cells + 20 nM CPT, ATP luminescence, 48 h; Potency, µM (titrated, usually from 46.2 µM), for inactives: top-dose activity change, negative = growth inhibition, actives largely listed as inhibitors; 420,000 compounds, 12% hits; AID 686979; note: potency is the fitted concentration of half-maximal effect; nearly all actives have a fitted effect of over 55% in size
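Cell growth measured by CellTiter-Glo luminescence after a minimum 48 h, 37 C compound exposure with 20 nM CPT in Tdp1-knockout DT40 cells stably expressing hTDP1, seeded 400/well; qHTS titration format.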
HT1080 IDH1KD tx = toxicity to HT-1080 IDH1 knockdown cells (counter line) | Potency, µM (series often up to 46.1 µM), for inactives: top-dose activity, negative = toxicity, actives largely listed as cytotoxic | HT-1080 IDH1 knockdown viability, ATP luminescence, 48 h | 360,000 compounds, 2% hits;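 note: potency is the fitted concentration of half-maximal effect; 0% = DMSO wells and -100% = cell-free medium wells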
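Cytotoxicity counter-line: IDH1KD HT-1080, 48 h, CellTiter-Glo. Curves classed by r2, magnitude and activity.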
Active calls of the source: *; u = inconclusive; x = no result shown. Unless noted, calls come from the whole dose curve; as a rule, active = well fitted curve in the direction sought with a large enough effect; inconclusive = small, poorly fitted or top-dose-only effect, or another doubt; inactive = no such curve, though single readings can be large; an effect the other way counts as inactive or inconclusive. Unless noted, % is set by controls: 0 for no effect and ±100 for the full control effect.

SMILES	HT1080-NT tox	IL1B secr inh	uPA surface inh	TDP1 cell noCPT	DT40 TDP1 CPT	HT1080 IDH1KD tx
CN(C)c1cccc(-c2nnc(SCC(=O)NCc3ccco3)n2C)c1	x	x	x	0%	-10%	x
COc1cc(OC)cc(-c2c(C#Cc3ccsc3)c3cc(-c4cc(OC)c(OC)c(OC)c4)ccc3n2C)c1	12%	38	8%	-21%	-13%	12%
CC1(C)CC(=O)C(C(c2ccccc2F)C2C(=O)CC(C)(C)CC2=O)C(=O)C1	12%	-2	3%	9%	3%	11%
Cc1ccc(F)c(S(=O)(=O)NC(=O)C2(C)CCN2C(=O)C2(c3ccc(Cl)cc3)CCC2)c1 (stereo not drawn)	1%	0	x	u	16µM*	-2%
CCOC(=O)c1cnc2ccc(OC)cc2c1Nc1ccc2c(c1)OCCO2	u	25	-8%	18µM*	u	u
CN(C)c1ccc(C(=O)n2nnc3ccccc32)cc1	u	x	-19%	u	23µM*	16µM*
O=C(c1cccc(F)c1)N1CCN(S(=O)(=O)Cc2ccccc2)CC1	8%	11	-9%	13%	-4%	15%
COc1cc(C(=O)O)c([N+](=O)[O-])c(OC)c1OC	0%	-3	-3%	10%	0%	5%
Cc1cccc(C(P(=O)(c2ccccc2)c2ccccc2)P(=O)(c2ccccc2)c2ccccc2)n1	-1%	-10	0%	16µM*	u	9%
CCOC(=O)c1c(C)n(-c2ccccc2)c2ccc(OC(=O)c3cc(OC)cc(OC)c3)cc12	x	x	x	21µM*	u	x
CCOCCCn1c(=N)c(C(=O)NC2CCCCC2)cc2c(=O)n3ccccc3nc21	x	x	x	u	-5%	x
CCOc1ccccc1C(=O)NC1CCN(Cc2ccccc2)CC1	17%	9	2%	-5%	1%	6%
O=C(NCCNc1nccc(C(F)(F)F)n1)c1cccs1	14%	9	4%	-10%	-6%	6%
CCCCN1C(C)=CC(=C2C(=O)c3ccccc3C2=O)C=C1C	3%	0	-10%	u	-19%	4%
Cn1c(CCc2nc3ccccc3[nH]2)nnc1SCC#N	-3%	0	3%	-17%	-17%	2%
Cc1c(O)cnc2nn(-c3ccccc3)c(=N)n12	14%	-12	x	-7%	-1%	6%
CC(C)c1ccc(NC(=O)c2ccc3oc(=O)c(S(=O)(=O)c4ccc(F)cc4)cc3c2)cc1	x	x	x	7.3µM*	u	x
Cn1c(=O)c2c(nc(NCCCO)n2CCc2ccccc2)n(C)c1=O	10%	25	2%	-30%	-13%	-1%
COc1ccc2nc(-c3ccco3)c(-c3ccco3)nc2c1	-2%	-24	-7%	u	18µM*	-2%
COc1cc([N+](=O)[O-])cc(/C=N/NC(=O)c2ccc(NC(=O)c3ccc(C)cc3)cc2)c1O	u	73	-2%	4.1µM*	2.9µM*	u
CCCCN(C)S(=O)(=O)c1ccc(C(=O)Nc2sc3c(c2C(=O)OCC)CCN(C(C)C)C3)cc1	x	x	x	5.8µM*	8.2µM*	x
FC(F)(F)c1ccccc1-c1nccc(N2CCNCC2)n1	x	x	x	3%	-5%	x
O=C1NC2(CCC3(CC2)OCCO3)NN1c1ccccc1	6.5µM*	-1	3%	-5%	7%	7.3µM*
Cc1onc(-c2ccccc2)c1C(=O)OCC(=O)Nc1cc(S(=O)(=O)N2CCOCC2)ccc1Cl	u	-21	7%	23µM*	23µM*	-20%
CCC(=O)N1CCc2cc(Br)cc(S(=O)(=O)CCC(=O)N3CCN(c4ccc(OC)cc4)CC3)c21	x	x	x	0%	3%	x
SMILES	HT1080-NT tox	IL1B secr inh	uPA surface inh	TDP1 cell noCPT	DT40 TDP1 CPT	HT1080 IDH1KD tx
COC(=O)CSc1ncnc2c(C)csc12	12%	-13	2%	-9%	-16%	5%
C=C(C)Cn1c(SCC(=O)N/N=C/c2c(O)ccc3ccccc23)nc2ccccc2c1=O	-6%	28	2%	6.5µM*	7.3µM*	-3%
OC(CNCC(c1ccc(Cl)cc1Cl)c1c[nH]c2ccccc12)c1ccccc1 (stereo not drawn)	21µM*	-103*	1%	13µM*	u	7.3µM*
CCCCNC(=O)COC(=O)CNC(=O)c1cc(Cl)cc([N+](=O)[O-])c1	9%	-29	3%	2%	5%	6%
Cc1ccc(S(=O)(=O)N2CCC(=O)N([C@H](COCc3ccc(Cl)cc3)Cc3ccccc3)CC2)cc1	3%	-13	x	u	u	-4%
Cc1noc(C)c1C(=O)N(C)C[C@@H]1OCc2ccccc2-c2c(n(C)c3ccccc23)C(=O)N([C@H](C)CO)C[C@H]1C	-4%	9	x	18µM*	u	-10%
C[C@]12C(=O)N(c3cccc(Cl)c3)C(=O)N1[C@@H]1c3ccccc3OC[C@@H]1[C@H]2c1ccccc1	-7%	-8	-3%	12µM*	15µM*	-5%
Cn1cnnc1SCCOc1ccc(Cl)cc1	-1%	-80*	-10%	-2%	-21%	-2%
CC1(C)CC(=O)C=C(c2ccc(-c3ccc4[nH]ccc4c3)cc2)C1=O	u	-15	x	26µM*	u	u
COc1ccc(CC(=O)Nc2nc3ccccc3s2)cc1S(=O)(=O)N1CCOCC1	-22%	-26	2%	u	u	-13%
CN(CC(=O)Nc1cccc(S(=O)(=O)NC2=NCCC2)c1)Cc1cccc(F)c1	7%	-13	-3%	-14%	1%	2%
Cn1c(OCc2cccnc2)nc2c1c(=O)n(Cc1ccccc1)c(=O)n2C	-2%	12	3%	18µM*	u	-5%
COc1ccccc1-c1noc2c1C(=O)N(Cc1cn(-c3ccccc3OC)nn1)CC2	7%	61	x	18µM*	u	-10%
O=C1Nc2ccccc2SC1=Cc1ccccc1	-5%	u	x	u	-19%	-26%
CC(NS(=O)(=O)c1ccccc1Cl)C1CC2CCC1C2 (stereo not drawn)	0%	20	3%	u	-10%	-16%
O=C(CSc1nc2ccccc2n1CCc1ccccc1)N1CCOCC1	0%	-10	0%	u	u	12%
CCCCc1c(-c2ccccc2OC)ncn1C1CCCC1	u	-18	x	10µM*	18µM*	u
CCC(=O)Nc1c(C#N)c2nc3ccccc3nc2n1-c1ccc(C)cc1	2%	34	4%	-3%	-7%	-1%
O=C1CC(N2CCCCCC2)C(=O)N1c1ccc2c(c1)OCO2 (stereo not drawn)	u	-6	2%	6.3µM*	3.7µM*	u
